Test results as given in PubChem BioAssay (NCI).
About 83,000 compounds went through this panel and 20% of them were active in at least one assay; those are over-represented in the sample as a whole.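 96-well plates, one dose, 48 hours. Percent growth reported; active if below 10.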 Activity calls are given as the source filed them.

Columns and labels:
Experiment in all cases: NCI-60 one-dose screen, 48 h (100 = growth as untreated, 0 = no growth, -100 = all killed)
Details in all cases: 10 µM unless noted
[1] = system: NCI-H23 lung
[2] = system: NCI-H226 lung
[3] = system: NCI-H322M lung
[4] = system: HOP-62 NSCLC
[5] = system: NCI-H460 lung
[6] = system: HOP-92 NSCLC
[7] = system: NCI-H522 lung
[8] = system: A549/ATCC NSCLC
[9] = system: 786-0 renal
[10] = system: COLO 205 colon
[11] = system: DU-145 prostate
[12] = system: K-562 leukemia
[13] = system: MALME-3M melanoma
[14] = system: MDA-MB-231 breast
[15] = system: RXF 393 renal
[16] = system: SF-268 CNS
[17] = system: SF-295 CNS
[18] = system: SF-539 CNS
[19] = system: UACC-257 melanoma
[20] = system: M14 melanoma

Measured: growth

Cc1ccc(-c2nc(SCC(=O)c3ccccc3)nc(Nc3ccc(S(N)(=O)=O)cc3)c2C#N)cc1
inactive: [1] 34.5% | [2] 71.4% | [3] 99.5% | [4] 26.2% | [5] 65.2% | [6] 37.6% | [7] 87.1% | [8] 87.4% | [9] 46.3% | [10] 101% | [11] 60.7% | [12] 70.1% | [13] 33.6% | [14] 33% | [15] 51.7% | [16] 76.7% | [17] 36.7% | [18] 18.3% | [19] 97.4% | [20] 36.7%

O=C1Nc2cc(Cl)ccc2/C1=C\c1ccc(OCc2ccccc2)cc1
inactive: [1] 94.3% | [2] 92.9% | [3] 99.5% | [4] 96.2% | [5] 104% | [6] 109% | [7] 99.8% | [8] 105% | [9] 105% | [10] 110% | [11] 101% | [12] 93.1% | [13] 115% | [14] 104% | [15] 114% | [16] 94.5% | [17] 115% | [18] 94.5% | [19] 116% | [20] 96.2%

COc1ccc2c(c1)c(/C=N/Nc1ccnc3cc(Cl)ccc13)cn2C
active: [1] -80.5% | [2] -52.3% | [3] -95.1% | [4] -81.1% | [5] -79.1% | [6] -81.7% | [7] -65.4% | [8] -69.7% | [9] -81.3% | [10] -86.6% | [11] -93.3% | [12] -48.1% | [13] -77.2% | [14] -82.8% | [15] -81.1% | [16] -67.1% | [17] -84.4% | [18] -82.9% | [19] -84.2% | [20] -72%

CN1CCN(c2ccc(Nc3nc(NCCCNS(=O)(=O)c4cccc5ccccc45)c4sccc4n3)cc2)CC1
inactive: [1] 30.4% | [2] 86% | [3] 11.4% | [4] 25.6%
active: [5] -14% | [6] -43.6% | [7] -81.1% | [8] -9.22% | [9] -82.1% | [10] -74.1% | [11] -6.73% | [12] 5.72% | [13] -91.6% | [14] -29% | [15] -87.1% | [16] -24.1% | [17] -71.8% | [18] -92.1% | [19] -89% | [20] -81.9%

O=C(CCCCCCNC(=O)C(O)(O)C(F)(F)F)Nc1nc2ccccc2s1
inactive: [2] 25.4% | [9] 20.3% | [12] 11.2% | [13] 14.4% | [14] 23.5% | [18] 10.5% | [20] 14.5%
active: [1] 3.62% | [3] 8.24% | [4] 0.982% | [5] 8.87% | [6] -5.22% | [7] -35.8% | [8] 4.79% | [10] -68.5% | [11] 6.73% | [15] -47.3% | [16] 8.81% | [17] -36.5% | [19] 8.93%

COc1ccc2c(c1)c(-c1nnc(N)nc1-c1c[nH]c3ccc(F)cc13)cn2C
inactive: [1] 44.6% | [2] 57.8% | [3] 87% | [4] 54.7% | [5] 15.1% | [6] 68.7% | [7] 27.2% | [8] 50.7% | [9] 46% | [10] 41.4% | [11] 70.4% | [12] 11.9% | [13] 75.7% | [14] 73.7% | [15] 47.8% | [16] 54.2% | [17] 33% | [18] 40.5% | [19] 62.5% | [20] 32.8%

CN1CCC[C@]2(C)[C@H]3CC[C@@H]4[C@@H]5[C@H]6OC[C@@]5(CCC6(C)C)CC[C@@]4(C)[C@]3(C)CC[C@H]2C1(C)C
inactive: [1] 91% | [2] 93.2% | [3] 87.8% | [4] 94.2% | [6] 50.6% | [7] 96.3% | [8] 71.7% | [9] 84.4% | [11] 56.2% | [13] 89.1% | [14] 67.3% | [15] 74.5% | [16] 103% | [17] 103% | [18] 78.4% | [19] 107% | [20] 97.9%
active: [5] 1.69% | [10] -8.01% | [12] 4.84%
